About 83,000 compounds went through this panel and 20% of them were active in at least one assay; those are over-represented in the sample as a whole.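 A percent growth of 40 corresponds to 60% growth inhibition; 0 means no net growth; -100 means all cells died. Active threshold: below 10.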 The source made the active and inactive calls.
What was measured:
Assay in all cases: NCI-60 one-dose screen, 48 h (100 = growth as untreated, 0 = no growth, -100 = all killed)
Conditions in all cases: 10 µM unless noted
[1] = system: HCT-15 colon
[2] = system: HT29 colon
[3] = system: SNB-75 CNS
[4] = system: SNB-19 CNS
[5] = system: U251 CNS
[6] = system: PC-3 prostate
[7] = system: SK-MEL-5 melanoma
[8] = system: UACC-62 melanoma
[9] = system: LOX IMVI melanoma
[10] = system: SK-MEL-28 melanoma
[11] = system: SK-MEL-2 melanoma
[12] = system: EKVX NSCLC
[13] = system: SN12C renal
[14] = system: UO-31 renal
[15] = system: TK-10 renal
[16] = system: ACHN renal
[17] = system: CAKI-1 renal
[18] = system: A498 renal
[19] = system: MOLT-4 leukemia
[20] = system: CCRF-CEM leukemia

Measured: growth

COc1cc(/C=C2\CN(C(=O)OC(C)(C)C)C/C(=C\c3ccc(O)c(OC)c3)C2=O)ccc1O
inactive: [1] 98.4% | [2] 96.5% | [3] 94.8% | [4] 87.3% | [5] 92.9% | [6] 81.7% | [7] 93.4% | [8] 82.4% | [9] 92.4% | [10] 111% | [11] 86.2% | [12] 92.8% | [13] 88.9% | [14] 81% | [15] 105% | [16] 100% | [17] 74.2% | [18] 104% | [19] 47.4%

CC[C@H](C)[C@H](N)C(=O)O
inactive: [1] 107% | [2] 109% | [3] 99.1% | [4] 105% | [5] 107% | [6] 99.1% | [7] 101% | [8] 102% | [9] 98.7% | [10] 109% | [11] 109% | [12] 107% | [13] 101% | [14] 83.9% | [15] 121% | [16] 103% | [17] 95.6% | [18] 91% | [19] 116%

CCOC(=O)C1OC2(CCCC2)OC1C(=O)OCC (stereo unspecified)
inactive: [1] 106% | [2] 99.2% | [3] 104% | [4] 99.3% | [5] 109% | [6] 97.6% | [7] 101% | [8] 96.7% | [9] 102% | [10] 122% | [11] 94.9% | [12] 108% | [13] 101% | [14] 83% | [15] 102% | [16] 109% | [17] 102% | [18] 107% | [19] 92.2%

COc1ccc(-c2cc(C(=O)Nc3ccc(C)cc3)nc3[nH]c(=O)sc23)cc1
active: [18] 9.83%
inactive: [1] 63.8% | [2] 81.4% | [3] 102% | [4] 57.7% | [5] 56.2% | [6] 73.8% | [7] 37.2% | [8] 31.3% | [9] 77.7% | [10] 70% | [11] 29.2% | [12] 73.3% | [13] 58.2% | [14] 58.3% | [15] 61.1% | [16] 90.2% | [17] 60.6% | [20] 71.1% | [19] 81.5%

O=C(O)CSc1ccc(NCc2oc(CO)cc(=O)c2O)cc1
inactive: [1] 107% | [2] 99.5% | [3] 87% | [4] 110% | [5] 103% | [6] 98.8% | [7] 99.8% | [8] 102% | [9] 91.7% | [10] 104% | [11] 119% | [12] 106% | [13] 98.2% | [14] 80% | [15] 111% | [16] 97.3% | [17] 98.4% | [18] 106% | [19] 88.3%

COc1ccccc1CNCCCN1C(=O)c2ccc3c4c(ccc(c24)C1=O)C(=O)N(CCCOCCCCOCCCN)C3=O
active: [1] -52.7% | [2] -55% | [3] -5.57% | [4] -11.1% | [5] -48.6% | [6] 3.91% | [7] -98.7% | [8] -79.8% | [9] -34.3% | [10] -4.3% | [11] -42.7% | [12] -83.3% | [13] -87.5% | [14] -21.1% | [16] -62.2% | [17] -4.24% | [18] -16.1% | [19] -9.44%
inactive: [15] 28.6%

COc1cc(C2CC(c3ccc(Cl)cc3)=NN2C(C)=O)ccc1Oc1nc2c(c(=O)n(C)c(=O)n2C)n1C (stereo unspecified)
inactive: [1] 88.5% | [2] 73.8% | [3] 75% | [4] 59.8% | [5] 80.7% | [6] 75.6% | [7] 55.6% | [8] 75.9% | [9] 64.5% | [10] 86.6% | [11] 105% | [12] 83.6% | [13] 50.3% | [14] 76.3% | [15] 110% | [16] 87.2% | [17] 81.5% | [18] 77.4% | [20] 80.5% | [19] 62.6%

COc1ccc(C2=NNC(c3ccc(Oc4nc5c(c(=O)n(C)c(=O)n5C)n4C)c(OC)c3)C2)cc1 (stereo unspecified)
inactive: [1] 93.8% | [2] 95.5% | [3] 78.7% | [4] 87.6% | [5] 83.2% | [6] 101% | [7] 85.3% | [8] 81.2% | [9] 91.4% | [10] 97.1% | [11] 99.4% | [12] 97.7% | [13] 85.2% | [14] 81.2% | [15] 107% | [16] 93.7% | [17] 102% | [18] 91.9% | [19] 76%

Cc1ccc(Nc2cc(Cl)c([N+](=O)[O-])cc2[N+](=O)[O-])cc1
active: [2] 3.12% | [9] 9.04%
inactive: [1] 16.8% | [3] 96% | [4] 85.8% | [5] 25.8% | [6] 55.3% | [7] 53.6% | [8] 48.7% | [10] 71.5% | [11] 28.3% | [12] 102% | [13] 24.6% | [14] 77.7% | [15] 15.5% | [16] 26% | [17] 32.8% | [18] 92.3% | [19] 10.3%

CC(C)c1ccc2c(c1)CCC1C2CCCC1(C)NCc1ccccc1 (stereo unspecified)
active: [1] 6.42% | [8] -27.4% | [10] -32%
inactive: [2] 16.2% | [3] 85.3% | [4] 104% | [5] 48% | [6] 85.4% | [7] 27.5% | [9] 52.1% | [11] 26.8% | [12] 80.3% | [13] 66.9% | [14] 45.4% | [15] 95% | [16] 90.6% | [17] 63.1% | [18] 91.5% | [19] 39.9%

COc1cc(Cl)cc(-c2nn(C(=O)NCCN3CCOCC3)cc2-c2ccncc2)c1
inactive: [1] 45.7% | [2] 34.1% | [3] 28.9% | [4] 69.2% | [5] 57.7% | [6] 70.6% | [7] 35.5% | [8] 52.4% | [9] 63.2% | [10] 61.4% | [11] 78.3% | [12] 93.4% | [13] 75.3% | [14] 56.9% | [15] 78% | [16] 65.6% | [17] 73.3% | [18] 65.7% | [19] 74.2%

NC(N)=NC1CCCCC1
inactive: [1] 103% | [2] 97.1% | [3] 107% | [4] 104% | [5] 89.9% | [6] 89.8% | [7] 107% | [8] 99.6% | [9] 91.6% | [10] 109% | [11] 101% | [12] 93% | [13] 103% | [14] 84.7% | [15] 84.1% | [17] 93.9% | [18] 98.1% | [20] 90.3% | [19] 92.5%

N=C(N)c1ccc(NCCNc2ccc(C(=N)N)cc2)cc1
active: [20] -71.7% | [19] -52.9%
inactive: [1] 90.6% | [2] 103% | [3] 101% | [4] 116% | [5] 89.8% | [6] 123% | [7] 82% | [8] 81.8% | [9] 86.8% | [10] 114% | [11] 97.3% | [12] 102% | [13] 46% | [14] 87.2% | [15] 111% | [17] 74.3% | [18] 90.2%

COc1cc(NCCC2CCCCN2)c2ncccc2c1OC (stereo unspecified)
inactive: [1] 86.1% | [2] 73.7% | [3] 156% | [4] 91.8% | [5] 33.5% | [6] 68.2% | [7] 77.8% | [8] 81.1% | [9] 15% | [10] 107% | [11] 50.5% | [12] 114% | [13] 81.6% | [14] 65.3% | [16] 82.9% | [17] 100% | [18] 113% | [20] 47.2% | [19] 43%

CC(C)(C)OC(=O)N1CCCN(CCNc2nccc(-c3c(-c4cccc(O)c4)nc4sccn34)n2)S1(=O)=O
inactive: [1] 99.9% | [2] 56.7% | [3] 84% | [4] 126% | [5] 117% | [6] 85% | [7] 86.9% | [8] 12.1% | [9] 32.3% | [10] 45.4% | [11] 103% | [12] 112% | [13] 82.7% | [14] 74.5% | [16] 66.6% | [17] 49.4% | [18] 127% | [20] 75.8% | [19] 90.8%

O=C1C=CN2C(=O)CC=CC2[C@@H]1O (stereo partly specified)
inactive: [1] 138% | [2] 110% | [3] 94.1% | [4] 130% | [5] 120% | [6] 94.9% | [7] 109% | [8] 115% | [9] 100% | [10] 110% | [11] 113% | [12] 121% | [13] 106% | [14] 78.2% | [16] 109% | [17] 109% | [18] 108% | [20] 96.3% | [19] 109%

Reference: PubChem BioAssay (NCI)
